A selection: hits, their analogues and other compounds. The true share with any hit is near 10%.
BAZ2B block = BAZ2B (human) inhibition; AID 504333; actives 4.4% (n = 360,000); Q9UIF8; Potency, µM (doses to about 114 µM), without a hit: top-dose activity change, negative = inhibition, usual class: inhibitors; AlphaScreen BAZ2B-H3K14Ac peptide displacement; also: % is scaled to controls: 0 for no effect and ±100 for the full control effect; nearly all actives have a fitted effect of over 60% in size
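Compounds, titrated to a top concentration of 110 uM, were incubated 30 min at room temperature with preformed BAZ2B/acetyl-K14 H3 peptide complex (50 nM each). Proximity signal was measured by AlphaScreen after 20 min with beads.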
G9a inh = G9a (human) methyltransferase inhibition | G9a H3K9 monomethylation, AlphaScreen, 2 h | Potency, µM (highest dose often 102 µM), for inactives: at the top dose activity, negative = inhibition, usual class: inhibitors | actives 8.8% (n = 350,000); also: % is scaled to controls: 0 for no effect and ±100 for the full control effect; nearly all actives have a fitted effect of over 75% in size
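Step 1: enzyme (final 20 nM) with compound, 15 min RT. Step 2: substrate peptide 500 nM and SAM 20 uM, 2 h RT. Step 3: anti-H3K9me1 antibody and AlphaScreen beads, 10 min, then plate read.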
HP1b chromo inh = blocks HP1-beta chromodomain binding to methylated histone tails; P83916; AlphaScreen HP1-beta / biotin-H3K9me3 peptide binding; Potency, µM (highest dose often 114 µM), for inactives: at the highest dose activity change, negative = inhibition, usual class: inhibitors; actives 0.56% (n = 390,000); AID 540317; also: nearly all actives have a fitted effect of over 70% in size
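Compound inhibition of the preformed complex between 50 nM HP1-beta and 50 nM biotinylated H3K9me3 peptide was read by AlphaScreen. Buffer was PBS pH 7.4 with 0.01% Tween-20. Incubations ran 30 min at room temperature, with 10 ug/mL donor/acceptor beads.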
L3MBTL1 block = inhibitors of human L3MBTL1 | Q9Y468 | AlphaScreen L3MBTL1–H3K9me1 peptide binding | Potency, µM (doses to about 57.1 µM), for the others: top-dose activity, negative = inhibition, usual class: inhibitors | actives 0.66% (n = 230,000); also: % is scaled to controls: 0 for no effect and ±100 for the full control effect; nearly all actives have a fitted effect of over 60% in size
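Displacement of a biotinylated histone H3(1-15) peptide monomethylated at Lys9 (75 nM) from L3MBTL1 (50 nM) was measured by AlphaScreen after a 30 min room-temperature compound incubation; cefsulodin titration served as intraplate control.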
JMJD2A Tudor inh = JMJD2A Tudor domain (human) inhibition | O75164 | AlphaScreen JMJD2A-Tudor / H3K4me3 peptide binding | Potency, µM (titrated, usually from 114 µM), without a hit: at the top dose activity change, negative = inhibition, usual class: inhibitors | actives 4.4% (n = 390,000); also: % is scaled to controls: 0 for no effect and ±100 for the full control effect; nearly all actives have a fitted effect of over 50% in size
GLS inhibitor = blocks human kidney-isoform glutaminase activity; O94925; GLS enzymatic activity, qHTS titration; Potency, µM (top dose mostly 45.5 µM), for inactives: top-dose activity change, negative = inhibition, hits mostly inhibitors; actives 0.21% (n = 410,000); also: % is scaled to controls: 0 for no effect and ±100 for the full control effect
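Human kidney-isoform GLS in 45 mM KH2PO4 pH 8.2, 0.02% Tween-20, with compound, started with 1mM L-Glutamine (added stock). Glutamate oxidase/HRP/Amplex red coupled fluorescence read at start and after 30 min at RT.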
* hit, by the source's call; ? = inconclusive; . = no result given; [ ] = dose if it differs, or a comment. Calls follow the shape of the dose curve; as a rule, active = well fitted curve in the direction sought with a large enough effect; inconclusive = small, poorly fitted or top-dose-only effect, or another doubt; inactive = no such curve, though single readings can be large; an effect the other way counts as inactive or inconclusive. Potency is read from the fitted curve at half-maximal effect.

SMILES	BAZ2B block	G9a inh	HP1b chromo inh	L3MBTL1 block	JMJD2A Tudor inh	GLS inhibitor
CCc1cccc(C)c1NC(=O)CCn1c(=O)c2cccn2c2ccccc21	-3.4%	-31.0%[59 µM]	9.6%	.	-19.1%	-0.1%
CC(Oc1cccc(Cl)c1)C(=O)Nc1ccc(S(=O)(=O)NC2=NCCCCC2)cc1 (configuration not stated)	6.3%	35.5µM*	9.0%	-1.2%	-17.9%	19.6%
CCOc1ccc(OCCn2ccnc2)cc1	50.1µM*	10µM*	?	0.5%	5.01µM*	14.5%
COc1ccc(C2/C=C\CN(C(=O)C3CC3)CC(=O)N2Cc2ccc(F)cc2)cc1 (configuration not stated)	0.5%	24.4%[59 µM]	39.0%	.	-13.1%	7.2%
COc1cc(-c2nnc(Sc3ccc(C(F)(F)F)cc3[N+](=O)[O-])o2)cc(OC)c1OC	-37.5%	?	-28.7%	.	?	-9.4%
COc1ccc(OC)c2sc(N(CCCN(C)C)C(=O)CCS(=O)(=O)c3ccccc3)nc12	-27.3%	20µM*	10.0%	-10.9%	-26.2%	11.8%
O=C(NCC(c1cccnc1)N1CCc2ccccc21)c1ccc(F)cc1 (configuration not stated)	10.8%	-1.7%[59 µM]	26.3%	.	-12.5%	11.6%
Cc1ccc(-c2noc(C3CC(=O)N(c4ccc5c(c4)OCCO5)C3)n2)cc1 (configuration not stated)	-12.9%	4.0%[59 µM]	69.7%	.	-21.7%	-9.5%
COc1cc2c(=O)c(S(=O)(=O)c3ccccc3)cn(CC(=O)Nc3ccccc3C)c2cc1OC	-6.5%	-7.5%[59 µM]	23.4%	.	-14.9%	-5.8%
O=C(O)c1ccc(-c2cccc(Cl)c2)o1	.	.	10.2%	.	-24.5%	1.6%
COc1ccc(OC)c(NC(=O)c2cc(C3CC3)nc3c2c(C)nn3-c2ccc(C)cc2)c1	-1.7%[57.1 µM]	-30.8%[59 µM]	-7.4%	.	-29.4%	-16.5%
CC(=O)c1ccc(NC(=O)COc2ccccc2-c2nc(-c3cccc(C)c3)no2)cc1	-7.8%	-30.5%[59 µM]	-7.2%	.	-26.2%	1.5%
Cc1cccc([N+](=O)[O-])c1NC(=O)COC(=O)C1CC2CCCC(C1)C2=O (configuration not stated)	-2.1%	5.1%[59 µM]	11.5%	4.1%	-8.2%	-0.3%
OC(CNC1CCCc2ccccc21)COc1c(Cl)cccc1Cl (configuration not stated)	39.8µM*	7.94µM*	6.8%	3.2%	5.62µM*	4.8%
CCCCn1c(N)c(N(CCOC)C(=O)c2cc(-c3ccc(OC)c(OC)c3)nc3ccccc23)c(=O)[nH]c1=O	-36.2%	11.2µM*	20.1%	2.4%	-14.5%	6.4%
O=C1ON=C(c2ccccc2)/C1=C\c1ccco1	?	31.6µM*	54.8%	22.4µM*	-8.6%	26.4%
COc1ccccc1CN(C)CC(=O)Nc1ccc(Cl)cc1F	72.9%	45.2%	143.6%	39.7%	31.3%	-4.5%
COc1cccc(CC(=O)Nc2sc3c(c2C(N)=O)CCCC3)c1	-13.1%	39.8µM*	20.5%	.	-2.7%	-10.0%
Cc1ccc(NC(=O)CN2C(=O)S/C(=C/c3ccc(O)c([N+](=O)[O-])c3)C2=O)cc1C	14.1µM*	.	?	25.1µM*	22.4µM*	10.2%
Cc1nnc(Nc2ccc(C(=O)O)cc2)[nH]c1=O	-4.0%	2.7%	14.5%	9.6%	0.0%	-0.4%
Cc1ccc(-c2nc3cc(C(C)C)ccc3o2)cc1NC(=O)c1cc([N+](=O)[O-])ccc1N1CCOCC1	89.1µM*	-26.4%[59 µM]	25.8%	.	-19.4%	7.4%
O=C(CN1CCCCCC1)Nc1nc2ccccc2s1	.	.	?	.	22.4µM*	16.0%
COC(=O)c1c(NC(=O)c2ccco2)sc2c1CCN(C(C)C)C2	-25.4%	31.6µM*	40.9%	.	-12.4%	14.8%
Cc1ccc(-n2ncc(C(=O)NCc3ccccc3)c2C2CCN(C(=O)OC(C)(C)C)CC2)cc1	3.1%[57.1 µM]	?	12.4%	.	-21.7%	-9.0%
O=C(c1ccc(-c2cccc(C(F)(F)F)c2)o1)N1CCN(c2ccccc2)CC1	0.8%	3.55µM*	12.1%	-7.3%	-27.6%	7.0%
SMILES	BAZ2B block	G9a inh	HP1b chromo inh	L3MBTL1 block	JMJD2A Tudor inh	GLS inhibitor
COc1cc2ccccc2cc1C(=O)NC(=S)Nc1ccc(C(=O)O)cc1	50.1µM*	?	-0.9%	.	50.1µM*	26.3%
O=C(NCc1ccc(Cl)cc1)c1ccc2c(c1)NC(=O)C(CS(=O)(=O)Cc1ccccc1Cl)N2 (configuration not stated)	-14.9%	?	6.5%	.	9.7%	-20.5%
O=C(c1cccc(Cl)c1)N1c2nc(-c3ccco3)nn2C2(CCCCC2)[C@@H]2CCCC[C@@H]21	-15.4%	-7.1%[59 µM]	-5.3%	.	-20.9%	0.2%
COC(=O)c1ccc(NC(=O)c2c(Br)cnn2C)cc1	-14.9%	7.94µM*	-4.5%	.	-9.3%	-12.5%
O=C(C[n+]1ccc(C(=O)N/N=C/c2ccc(Br)cc2)cc1)c1ccccc1	-9.9%	7.94µM*	28.6%	.	-15.0%	1.1%
O=C(NC1CCCCC1)c1csnn1	.	.	35.3%	.	-6.2%	-5.8%
Cc1ccccc1Nc1nnc(SCC(=O)c2ccc(O)cc2O)s1	-33.8%	8.91µM*	-7.2%	.	-33.6%	34.9%
COc1ccc(C(=O)c2c(N)c(C(=O)Nc3cccc(OC)c3)c3ccccn23)cc1	0.0%	28.2µM*	5.9%	.	-22.1%	-6.4%
CN1CCN(c2ccccc2NC(=O)c2ccc(N3CCCC3)c([N+](=O)[O-])c2)CC1	?	50.1µM*	?	-12.2%	56.2µM*	1.8%
CCc1ccc(NC(=O)c2ccc3c(c2)N(Cc2ccc(C)cc2)CCS3)cc1	-3.9%	-49.0%[59 µM]	39.4%	.	-12.3%	1.1%
CC(=O)c1ccc(NC(=O)C(C)n2nc(-c3ccccc3)ccc2=O)cc1 (configuration not stated)	-6.0%	8.5%[59 µM]	43.7%	.	-1.3%	6.0%
CCn1c(=O)c2cc(C(=O)N(C)c3cc(C)ccc3C)sc2c2ccccc21	-30.1%	-41.8%[59 µM]	31.5%	.	-16.8%	-13.3%
CCCn1c(SCC(=O)N2CCCC2)nc2c1c(=O)n(C)c(=O)n2C	-5.7%	25.2%	30.2%	-0.6%	-1.5%	-4.1%
FC(F)(F)c1cc(C(F)(F)F)c2ccc(N/N=C/c3ccccc3)nc2n1	3.2%	-7.9%[59 µM]	41.3%	-2.7%	-10.8%	4.9%
CC(=O)c1ccc(C(=O)Nc2sc3c(c2C(N)=O)CCN(Cc2ccccc2)C3)cc1	-28.0%	?	.	-2.3%	.	.
